Experimental data published in PubChem BioAssay AID1476 (National Center for Advancing Translational Sciences (NCATS), 2009).
The campaign covered roughly 200,000 compounds. About 4,500 (2.2%) were called active. Another 12% or so got no clear call; they are omitted. Calls follow the shape of the dose curve; as a rule, active = well fitted inhibition curve with a large enough effect; inconclusive = small, poorly fitted or top-dose-only effect, or effect the other way; inactive = flat fitted curve, though single readings scatter. Shown is part of a subset that was picked to be rich in actives.
Also: nearly all actives have a fitted effect of over 40% in size.
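For max response, negative = inhibition in this document: plate controls were enzyme without inhibitor for no effect and buffer without enzyme for full effect.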
Potency is read from the fitted curve at half-maximal effect.

Each compound was assayed against Cruzipain (Trypanosoma cruzi) (UniProt P25779) (assay: qHTS Assay for Promiscuous and Specific Inhibitors of Cruzain (without detergent)). Conditions: purified cruzain, Z-FR-AMC fluorescence, no detergent.
Sequence of Cruzipain (Trypanosoma cruzi) (P25779 123-467 limits assumed): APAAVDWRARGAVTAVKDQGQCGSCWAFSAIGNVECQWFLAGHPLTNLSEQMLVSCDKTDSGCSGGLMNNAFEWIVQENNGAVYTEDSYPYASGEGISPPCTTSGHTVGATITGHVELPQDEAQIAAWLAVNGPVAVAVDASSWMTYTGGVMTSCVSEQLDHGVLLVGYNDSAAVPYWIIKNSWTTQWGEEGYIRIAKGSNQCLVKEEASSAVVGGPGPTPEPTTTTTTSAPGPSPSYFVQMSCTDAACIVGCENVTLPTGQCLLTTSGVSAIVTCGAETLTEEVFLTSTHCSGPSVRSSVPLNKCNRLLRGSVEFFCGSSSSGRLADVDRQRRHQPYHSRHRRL
Procedure, shortened: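 Detergent-free condition (0.00005% Triton X-100) in acetate buffer pH 5.5 with DTT. 1.5 nM enzyme and compound were pre-mixed 15 min, then 2 uM Z-FR-AMC substrate added; reaction progress from fluorescence change between first and third reads (60 s).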
For `Cc1ccc2oc3c(c(=O)c2c1)C(c1ccc(O)cc1)N(Cc1ccc2c(c1)OCO2)C3=O` (centres undefined), the max response, negative = inhibition was 3.18% (inactive). With `COCC(C)n1c(SCc2ccc(C(=O)OC)o2)nc2ccccc2c1=O` (centres undefined) the max response, negative = inhibition was 12.5% (inactive). In the case of `Cc1ccc(-n2c(/C=C/c3cccc(C(F)(F)F)c3)nc3ccccc3c2=O)cc1`, the max response, negative = inhibition is reported as -0.135% (inactive). With `O=c1cc(-c2ccc(O)c(O)c2)oc2cccc(O)c12` the max response, negative = inhibition was 0.411% (inactive). `COC(=O)c1cccc(Cn2nnc3sc4c(c3c2=O)CCC(C(C)(C)C)C4)c1` (centres undefined) was tested, and the max response, negative = inhibition was 2.87% (inactive). With `COc1ccc(CNC(=O)CCc2c(C)nn(-c3ccc(N4CCCC4)nn3)c2C)cc1` the max response, negative = inhibition was 3.65% (inactive). In the case of `Cc1ccc(-c2cc(C(=O)Oc3ccccc3Cl)no2)cc1C`, the max response, negative = inhibition is reported as 0.973% (inactive). With `CCOc1ccc(C(=O)N2CCN(CCc3ccccn3)CC2)cc1` the max response, negative = inhibition was -2.86% (inactive). With `Cc1ccc2nc(/C(C#N)=C/c3ccc(-c4ccc(C(=O)OC(C)C)cc4)o3)[nH]c2c1` the Potency was 12.6 µM (active). In the case of `COC(=O)C(C)Oc1ccc2c(-c3cccc([N+](=O)[O-])c3)cc(=O)oc2c1` (centres undefined), the max response, negative = inhibition is reported as 0.187% (inactive). With `Cc1ccccc1-n1c(=O)c2ccccc2n(Cc2ccc(F)cc2)c1=O` the max response, negative = inhibition was 6.2% (inactive). With `CN1CCN(C(CNC(=O)c2ccccc2F)c2ccc3c(c2)OCO3)CC1` (centres undefined) the max response, negative = inhibition was 7.63% (inactive). With `COc1ccc(NC(=S)NCc2cccs2)c(OC)c1` the max response, negative = inhibition was 1.46% (inactive). With `COc1ccc(C2CC(c3ccccc3)=NN2C(=O)c2ccc(Cl)c([N+](=O)[O-])c2)cc1` (centres undefined) the Potency was 10 µM (active). In the case of `O=C(COC(=O)c1cc(=O)[nH]c2ccccc12)Nc1nc(-c2cccc(Br)c2)cs1`, the Potency is reported as 15.8 µM (active). `O=c1c(O)c(Br)ccc2c(Br)c(O)c(O)c(O)c12` was tested, and the max response, negative = inhibition was -27.1% (inactive). For `CCOc1ccc(CNC(=O)Cn2cc3c(n2)-c2c(oc(C(=O)N4CCCC4)c2C)CC3)cc1`, the max response, negative = inhibition was 23.3% (inactive). For `C=CCNC(=O)/C(=C\c1cccc([N+](=O)[O-])c1)NC(=O)c1ccccc1`, the max response, negative = inhibition was 10.7% (inactive). `COC(=O)c1ccc(C2C(C(=O)Nc3ccccc3)=C(C)Nc3nc4ccccc4n32)cc1` (centres undefined) was tested, and the max response, negative = inhibition was -6.78% (inactive). With `COc1ccc(N2CC(C(=O)NCCS(=O)(=O)N3CCN(c4ccccc4)CC3)CC2=O)cc1` (centres undefined) the max response, negative = inhibition was 3.76% (inactive). `COc1ccc(S(=O)(=O)c2c(Nc3cccc(Cl)c3)sc(C(=O)c3ccccc3)c2N)cc1` was tested, and the Potency was 3.98 µM (active). With `COc1ccccc1NC(=O)c1oc2ccccc2c1NC(=O)C(C)C` the max response, negative = inhibition was -10.9% (inactive). For `CCc1nn(CC(=O)N2CCN(c3cc(C)ccc3C)CC2)c(=O)c2cc3occc3n12`, the max response, negative = inhibition was 6.7% (inactive). For `CCCCN(CC)CCCNC(=O)c1nn(C)c2c1CS(=O)(=O)c1ccccc1-2`, the max response, negative = inhibition was 5.31% (inactive).
